Most compounds without a hit are left out; they make up all but 11% or so of the library.
Pf growth 96h = P. falciparum growth inhibition at 96 hours; P. falciparum luciferase reporter growth, 96 h; Potency, µM (top dose mostly 28.7 µM), usual class: inhibitors; 6.9% of 320,000 active
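Compounds incubated with erythrocytes infected by luciferase-expressing P. falciparum (2% hematocrit, 0.05% parasitemia final) for 96 hours, 37 C in 5% CO2. Growth inhibition scored as decreased luciferase luminescence.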
Pf growth 48h = inhibits P. falciparum growth in the first generation, 48 h; Potency, µM (top dose mostly 28.7 µM), most hits filed as inhibitors; P. falciparum luciferase growth in erythrocytes, 48 h; 5.9% of 310,000 active
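Luminescence readout; reporter = integrated firefly luciferase in P. falciparum. RBC culture at 2% hematocrit, 0.1% parasitemia final, 37 C/5% CO2; decreased signal taken as growth inhibition.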
NS1 function inh = blocks influenza NS1 protein function | Potency, µM (doses to about 46.1 µM) | 0.4% of 270,000 active; calls by dose curve; note: actives are rising curves; nearly all actives have a fitted effect of over 50% in size
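Compounds were scored for reversing the slow growth caused by influenza A NS1 in S. cerevisiae, measured by optical density at 600 nm. Assay medium contained 2% galactose at pH 6.0; NS1-free yeast of the same strain were the positive control.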
AMA1-RON2 inh = inhibitors of Plasmodium falciparum AMA1-RON2 interaction; Potency, µM (series often up to 58.2 µM), actives largely listed as inhibitors; AlphaScreen AMA1-biotinylated RON2 peptide binding; 0.2% of 360,000 active; note: nearly all actives have a fitted effect of over 45% in size
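AMA1 (3D7) with his tag at 25 nM final met compounds first, then biotinylated RON2 peptide at 25 nM; detection used donor plus acceptor beads, 10 µg/mL apiece, read by AlphaScreen after 30 min at room temperature.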
Sm TGR block = S. mansoni TGR enzyme inhibition. Q962Y6. purified TGR, DTNB reduction, TNB absorbance 405 nm. Potency, µM (highest dose often 114 µM), usual class: inhibitors. 3% of 360,000 active; note: nearly all actives have a fitted effect of over 60% in size
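First, TGR (20 nM dispensed) and NADPH were mixed with compound. Second, a 15 min room-temperature incubation followed. Third, further NADPH and then DTNB were added to start the reaction. Finally, TNB absorbance was monitored kinetically.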
Numbers stand for hits; – = inactive; ? = inconclusive; · = no result given; [ ] = remark or other dose. Unless noted, calls come from the whole dose curve; as a rule, active = well fitted curve in the direction sought with a large enough effect; inconclusive = small, poorly fitted or top-dose-only effect, or another doubt; inactive = no such curve, though single readings can be large; an effect the other way counts as inactive or inconclusive.

SMILES | Pf growth 96h | Pf growth 48h | NS1 function inh | AMA1-RON2 inh | Sm TGR block
Cc1cc(N2CCN(C)CC2)nc2ccc(NC(=S)NCCCN3CCc4ccccc4C3)cc12 | – | ? | – | – | ?
O=C(c1ccc(CSc2ccc(Cl)cc2)cc1)N1CCCC1 | – | –[5.75 µM] | · | – | –
COc1cccc(Nc2ccc(N3CCCCC3)cc2)c1OC | 2.3µM | 4.7µM | · | · | ?
CC(=O)Nc1ccc(C(=O)N/N=C/c2cc(Br)cc(Br)c2O)cc1 | 2.9µM | –[5.75 µM] | · | – | –
COc1ccc(NC2CCCN(C(=O)c3ccc(C(C)=O)cc3)C2)cc1 (centres undefined) | – | – | – | – | –
Cn1nnnc1NN=Cc1ccccc1 | · | · | · | – | ·
O=C(Cc1ccc(S(=O)(=O)N2CCOCC2)s1)N1CCN(c2cccc(C(F)(F)F)c2)CC1 | 10µM | ? | – | – | –
COc1ccc2nc(/C=N/NC(=O)CCCCCNC(=O)OC(C)(C)C)ccc2c1 | ? | ? | – | – | –
Cc1cccc(CCNC(=O)COc2cc(=O)n(C)c3ccccc23)c1 | 10µM | – | · | – | –
CCOC(=O)C1=C(CN2CCN(C(=O)c3ccco3)CC2)NC(=O)NC1c1ccc(F)cc1 (centres undefined) | – | 10.4µM | – | – | –
COc1cc(Cl)c(CN2CCC(CCC(=O)NC3CC3)CC2)cc1OC | ? | – | – | – | –
COc1ccc(CCC(=O)NNC(=O)c2cccs2)cc1 | – | – | · | – | –
O=C(O)/C=C/C(=O)Nc1ccc(O)cc1 | 10µM | – | – | – | ?
CC(Oc1ccc(Cl)cc1Cl)c1nc(-c2ccc(NC(=O)c3ccncc3)cc2)no1 (centres undefined) | 9.28µM | 14.7µM | – | – | –
Cn1c(=O)c2c(nc(N3CCCCCC3)n2Cc2cccc3ccccc23)n(C)c1=O | – | ? | – | ? | –
CCOC(=O)c1cnc(-n2nc(C)cc2C)nc1NC(C)c1ccccc1 (centres undefined) | ? | 2.08µM | – | – | –
O=[N+]([O-])c1ccc(/C([O-])=C(/C(=S)NCc2ccco2)[n+]2ccccc2)cc1 | – | – | · | – | 22.4µM
CC(C)NC(=O)C1(C)CCN1CCC(=O)c1ccccc1 (centres undefined) | · | · | · | – | ·
Cc1onc(-c2ccccc2Cl)c1C(=O)NC1CCS(=O)(=O)C1 (centres undefined) | 11.7µM | · | – | – | –
C=CCSc1nc(O)c(C2OC(=O)c3c2ccc(OC)c3OC)c(=O)n1-c1ccccc1 (centres undefined) | – | – | – | – | 4µM
O=C(OCCOc1ccc(Cl)cc1)c1cc(S(=O)(=O)N2CCCCC2)ccc1N1CCOCC1 | · | · | · | – | ·
O=C(COc1ccc(S(=O)(=O)N2CCCCC2)cc1)NCc1ccncc1 | – | – | – | – | –
COc1ccc2[nH]c3c4c(ccc3c2c1)C(=O)C=CC4=O | ? | ? | – | ? | 0.71µM
Cc1cc(Br)ccc1NC(=O)CNC(=O)c1cnn(C)c1 | – | – | · | – | –
COc1cccc(F)c1C(=O)NC(=O)Nc1ccc2nc(C)oc2c1 | 2.08µM | 2.08µM | – | – | 31.6µM
SMILES | Pf growth 96h | Pf growth 48h | NS1 function inh | AMA1-RON2 inh | Sm TGR block
Cc1cn([C@H]2C[C@H](O)[C@@H](/C=C/C(=O)NCc3cccc4ccccc34)O2)c(=O)[nH]c1=O | · | · | · | – | ·
N#C/C(=N/Nc1ccc(OC(F)(F)F)cc1)C(N)=S | 1.7µM | 6.6µM | – | – | –
Cc1cnc(C(=O)Nc2cccc3cccnc23)cn1 | – | 0.37µM | – | – | –
COc1ccc(OCC(O)Cn2c(Nc3cccc(C)c3)nc3c2c(=O)n(C)c(=O)n3C)cc1 (centres undefined) | 3.29µM | 2.33µM | – | – | –
COc1ccccc1CN1CCN(S(=O)(=O)c2ccc(C)cc2)CC1 | · | · | · | – | ·
COc1ccc(OC)c(NC(=O)CCN2CCN(CCO)CC2)c1 | – | – | – | – | –
CC(CCc1ccc(O)cc1)NCc1ccc(Br)cc1 (centres undefined) | – | ? | – | – | –
CC(=O)Nc1ccc(NC(=O)CSc2ccc(-c3ccco3)nn2)cc1 | –[1.15 µM] | – | – | – | 8.9µM
COc1ccc(CCNC(=O)CS(=O)(=O)c2cn(CC(=O)N(C(C)C)C(C)C)c3ccccc23)cc1OC | 10µM | ? | – | – | –
CCN(C(=O)COC(=O)CCCc1c[nH]c2ccccc12)c1c(N)n(Cc2ccccc2)c(=O)[nH]c1=O | · | · | · | – | ·
CCOc1ccccc1NC(=O)Nc1ccncc1 | – | 3.3µM | – | – | –
OC(C#CCN1CCCCCC1)(c1ccccc1)c1cccnc1 (centres undefined) | 12µM | ? | – | – | 14µM

Compound activity: PubChem BioAssay, National Center for Advancing Translational Sciences (NCATS)
